The whole screen tested about 5,500 compounds, of which about 2,000 (36%) were called active. Roughly 18% stayed inconclusive and do not appear here. No stated cut-off is given here; in the data, active means normalized growth mostly below about 0.91 (no sharp cut-off); inconclusive means no clear call, values can overlap the other calls; inactive means mostly above about 0.92. The list shows a part of the results.
Experiment: chemical genetic growth profiling, strain panel (AID 1159580);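 further: tested at 20 µM; growth read once vehicle control cultures reached saturation at 30 °C; 1 = growth at the plate median or of vehicle wells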
Conditions: S. cerevisiae deletion strains, growth OD
[1] = locus YAL040C, strain CLN3, stronger effect = lower value
[2] = locus YCL061C, strain MRC1 (second series), stronger effect = lower value
[3] = locus YDR150W, strain NUM1, stronger effect = lower value
[4] = locus YDR363W, strain ESC2, stronger effect = lower value
[5] = locus YER002W, strain NOP16, stronger effect = lower value
[6] = locus YGR078C, strain PAC10, stronger effect = lower value
[7] = locus YNL128W, strain TEP1, stronger effect = lower value
[8] = locus YNL153C, strain GIM3, stronger effect = lower value
[9] = locus YNL175C, strain NOP13, stronger effect = lower value
[10] = locus YNL197C, strain WHI3, stronger effect = lower value
[11] = locus YNL224C, strain SQS1, stronger effect = lower value
[12] = locus YOR083W, strain WHI5 (second series), stronger effect = lower value
[13] = locus YPL241C, strain CIN2, stronger effect = lower value

Measured: normalized growth

CNCC[C@H](Oc1ccc(C(F)(F)F)cc1)c1ccccc1
inactive: [1] 0.981 | [2] 0.985 | [3] 0.993 | [4] 1.01 | [5] 1.01 | [6] 0.969 | locus YMR263W, strain SAP30, stronger effect = lower value 0.997 | [7] 1.01 | [8] 0.886 | [9] 1 | [10] 0.988 | [11] 1 | [12] 0.874 | [13] 0.982

CNCC[C@@H](Oc1ccc(C(F)(F)F)cc1)c1ccccc1
inactive: [1] 1.04 | [2] 0.977 | [3] 0.998 | [4] 0.943 | [5] 0.993 | [6] 1.01 | locus YJR075W, strain HOC1, stronger effect = lower value 0.982 | locus YMR307W, strain GAS1, stronger effect = lower value 0.999 | [7] 1.03 | [8] 1.01 | [9] 1.04 | [10] 1.01 | [11] 1.02 | locus YNL322C, strain KRE1, stronger effect = lower value 0.963 | [12] 1.01 | locus YPL055C, strain LGE1, stronger effect = lower value 0.975 | [13] 0.978

— PubChem BioAssay AID1159580 (chemical genetic matrix, 2015)
